Measured values: the supplement of paper PMC10849652
The full data set covers some 8,800 targets. This sample favours those with a hit. About 0.5% of all pairs of compound and target were hits.

Columns and labels:
Experiment in all cases: log2 fold change, soluble protein after heating vs DMSO (PISA); higher = thermal stabilisation; K562 lysate, 10 uM; active = over 0.2 and 3.5 SD of the protein, either way, in both replicates (recomputed)
erlotinib = compound: C#Cc1cccc(Nc2ncnc3cc(OCCOC)c(OCCOC)cc23)c1 [erlotinib]
How it was run: (§1)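 Dounce homogenisation of K562 pellets in PBS pH 7.4 with 1 mM MgCl2 produced a crude extract, used at 1 mg/mL protein. Exposure to 10 μM compound lasted 30 min, and aliquots were then heated for 3 min across 48°C-58°C, pooled and brought to 0.5% NP-40 at 4°C. The supernatant after 21,000xg for 90 min was quantified by TMTpro 16plex LC-MS/MS with channel sums equalised. Duplicate values are given as log-two fold change in thermal stability relative to solvent controls.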

[1] = compound: C/C(=N\NC(=O)C1=CC(=CC=C1)S(=O)(=O)N2CCOCC2)/C3=C(C=CC(=C3)Cl)O
How it was run: as §1

[2] = compound: C1=CC(=CC=C1C2=NC3=C(N2)C=C(C=C3)C(=O)N)OC4=CC=C(C=C4)Cl
How it was run: as §1

[3] = compound: C1=CC2=C(C=CC(=C2)/C=C\3/C(=O)NC(=NCC4=CC=CS4)S3)N=C1
How it was run: as §1

[4] = compound: C1=CC2=NC=CN=C2C=C1/C=C/3\C(=O)NC(=O)S3
How it was run: as §1

[5] = compound: C1=CC=C(C=C1)C2=NC(=C(N2)C3=CC=NC=C3)C4=CC(=C(C=C4)Cl)O
How it was run: as §1

[6] = compound: C1=CC=C2C(=C1)C3=NNC4=CC=CC(=C43)C2=O
How it was run: as §1

[7] = compound: C1CCN(C1)C(=O)NC2=CC=CC(=C2)NC3=NC=C(C(=N3)NCCC4=CN=CN4)Br
How it was run: as §1

[8] = compound: C1CN(CCC1(CC2=CC=C(C=C2)Cl)N)C3=NC=NC4=C3C=CN4
How it was run: as §1

IRAK-1-4 Inhibitor I = compound: C1COCCN1CCN2C3=CC=CC=C3N=C2NC(=O)C4=CC(=CC=C4)[N+](=O)[O-] [IRAK-1-4 Inhibitor I]
How it was run: as §1

Measured: log2 fold change

BOLA2 (UniProt Q9H3K6)
Sequence of UniProt Q9H3K6 (Q9H3K6 whole entry, looked up): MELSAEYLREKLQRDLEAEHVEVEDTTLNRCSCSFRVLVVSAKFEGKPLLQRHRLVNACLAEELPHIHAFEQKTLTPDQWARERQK
inactive: erlotinib 0.008 | [1] 0.078 | [2] -0.112 | [3] -0.007 | [4] 0.032 | [5] 0.01 | [6] 0.039 | [7] 0.034 | [8] 0.006 | IRAK-1-4 Inhibitor I 0.013

BET1 (UniProt O15155)
inactive: erlotinib 0.025 | [1] -0.092 | [2] -0.059 | [3] 0.033 | [4] 0.08 | [5] 0.033 | [6] -0.015 | [7] 0.039 | [8] 0.018 | IRAK-1-4 Inhibitor I 0.006

CARNMT1 (UniProt Q8N4J0)
inactive: erlotinib 0 | [1] 0.004 | [2] 0.028 | [3] -0.019 | [4] 0.029 | [5] -0.015 | [6] -0.05 | [7] -0.008 | [8] -0.011 | IRAK-1-4 Inhibitor I 0.029

CEP120 (UniProt Q8N960)
inactive: erlotinib 0.044 | [1] -0.124 | [2] -0.03 | [3] -0.02 | [4] 0.004 | [5] -0.007 | [6] -0.142 | [7] 0.168 | [8] 0.215 | IRAK-1-4 Inhibitor I 0.018

CDKN1B (UniProt P46527)
inactive: erlotinib -0.079 | [1] -0.067 | [2] 0.011 | [3] 0.012 | [4] 0.026 | [5] -0.038 | [6] 0.03 | [7] 0.045 | [8] 0.003 | IRAK-1-4 Inhibitor I -0.086

C2CD5 isoform 3 (UniProt Q86YS7)
inactive: erlotinib 0.021 | [1] -0.047 | [2] 0.017 | [3] -0.024 | [4] -0.048 | [5] -0.034 | [6] -0.046 | [7] -0.045 | [8] 0.024 | IRAK-1-4 Inhibitor I 0.054

CDC42BPA isoform 6 (UniProt Q5VT25)
inactive: erlotinib -0.007 | [1] 0.077 | [2] -0.086 | [3] 0.011 | [4] -0.012 | [5] -0.029 | [6] -0.09 | [7] -0.032 | [8] -0.006 | IRAK-1-4 Inhibitor I -0.038

CHD3 isoform 3 (UniProt Q12873)
inactive: erlotinib 0.003 | [1] -0.022 | [2] -0.025 | [3] -0.01 | [4] 0.003 | [5] 0.002 | [6] -0.017 | [7] -0.058 | [8] 0.005 | IRAK-1-4 Inhibitor I -0.032

CCDC51 (UniProt Q96ER9)
inactive: erlotinib 0.03 | [1] -0.08 | [2] -0.047 | [3] -0.024 | [4] -0.005 | [5] 0.067 | [6] -0.07 | [7] 0.005 | [8] 0.029 | IRAK-1-4 Inhibitor I -0.041

ATR (UniProt Q13535)
Sequence of UniProt Q13535 (Q13535 whole entry, looked up): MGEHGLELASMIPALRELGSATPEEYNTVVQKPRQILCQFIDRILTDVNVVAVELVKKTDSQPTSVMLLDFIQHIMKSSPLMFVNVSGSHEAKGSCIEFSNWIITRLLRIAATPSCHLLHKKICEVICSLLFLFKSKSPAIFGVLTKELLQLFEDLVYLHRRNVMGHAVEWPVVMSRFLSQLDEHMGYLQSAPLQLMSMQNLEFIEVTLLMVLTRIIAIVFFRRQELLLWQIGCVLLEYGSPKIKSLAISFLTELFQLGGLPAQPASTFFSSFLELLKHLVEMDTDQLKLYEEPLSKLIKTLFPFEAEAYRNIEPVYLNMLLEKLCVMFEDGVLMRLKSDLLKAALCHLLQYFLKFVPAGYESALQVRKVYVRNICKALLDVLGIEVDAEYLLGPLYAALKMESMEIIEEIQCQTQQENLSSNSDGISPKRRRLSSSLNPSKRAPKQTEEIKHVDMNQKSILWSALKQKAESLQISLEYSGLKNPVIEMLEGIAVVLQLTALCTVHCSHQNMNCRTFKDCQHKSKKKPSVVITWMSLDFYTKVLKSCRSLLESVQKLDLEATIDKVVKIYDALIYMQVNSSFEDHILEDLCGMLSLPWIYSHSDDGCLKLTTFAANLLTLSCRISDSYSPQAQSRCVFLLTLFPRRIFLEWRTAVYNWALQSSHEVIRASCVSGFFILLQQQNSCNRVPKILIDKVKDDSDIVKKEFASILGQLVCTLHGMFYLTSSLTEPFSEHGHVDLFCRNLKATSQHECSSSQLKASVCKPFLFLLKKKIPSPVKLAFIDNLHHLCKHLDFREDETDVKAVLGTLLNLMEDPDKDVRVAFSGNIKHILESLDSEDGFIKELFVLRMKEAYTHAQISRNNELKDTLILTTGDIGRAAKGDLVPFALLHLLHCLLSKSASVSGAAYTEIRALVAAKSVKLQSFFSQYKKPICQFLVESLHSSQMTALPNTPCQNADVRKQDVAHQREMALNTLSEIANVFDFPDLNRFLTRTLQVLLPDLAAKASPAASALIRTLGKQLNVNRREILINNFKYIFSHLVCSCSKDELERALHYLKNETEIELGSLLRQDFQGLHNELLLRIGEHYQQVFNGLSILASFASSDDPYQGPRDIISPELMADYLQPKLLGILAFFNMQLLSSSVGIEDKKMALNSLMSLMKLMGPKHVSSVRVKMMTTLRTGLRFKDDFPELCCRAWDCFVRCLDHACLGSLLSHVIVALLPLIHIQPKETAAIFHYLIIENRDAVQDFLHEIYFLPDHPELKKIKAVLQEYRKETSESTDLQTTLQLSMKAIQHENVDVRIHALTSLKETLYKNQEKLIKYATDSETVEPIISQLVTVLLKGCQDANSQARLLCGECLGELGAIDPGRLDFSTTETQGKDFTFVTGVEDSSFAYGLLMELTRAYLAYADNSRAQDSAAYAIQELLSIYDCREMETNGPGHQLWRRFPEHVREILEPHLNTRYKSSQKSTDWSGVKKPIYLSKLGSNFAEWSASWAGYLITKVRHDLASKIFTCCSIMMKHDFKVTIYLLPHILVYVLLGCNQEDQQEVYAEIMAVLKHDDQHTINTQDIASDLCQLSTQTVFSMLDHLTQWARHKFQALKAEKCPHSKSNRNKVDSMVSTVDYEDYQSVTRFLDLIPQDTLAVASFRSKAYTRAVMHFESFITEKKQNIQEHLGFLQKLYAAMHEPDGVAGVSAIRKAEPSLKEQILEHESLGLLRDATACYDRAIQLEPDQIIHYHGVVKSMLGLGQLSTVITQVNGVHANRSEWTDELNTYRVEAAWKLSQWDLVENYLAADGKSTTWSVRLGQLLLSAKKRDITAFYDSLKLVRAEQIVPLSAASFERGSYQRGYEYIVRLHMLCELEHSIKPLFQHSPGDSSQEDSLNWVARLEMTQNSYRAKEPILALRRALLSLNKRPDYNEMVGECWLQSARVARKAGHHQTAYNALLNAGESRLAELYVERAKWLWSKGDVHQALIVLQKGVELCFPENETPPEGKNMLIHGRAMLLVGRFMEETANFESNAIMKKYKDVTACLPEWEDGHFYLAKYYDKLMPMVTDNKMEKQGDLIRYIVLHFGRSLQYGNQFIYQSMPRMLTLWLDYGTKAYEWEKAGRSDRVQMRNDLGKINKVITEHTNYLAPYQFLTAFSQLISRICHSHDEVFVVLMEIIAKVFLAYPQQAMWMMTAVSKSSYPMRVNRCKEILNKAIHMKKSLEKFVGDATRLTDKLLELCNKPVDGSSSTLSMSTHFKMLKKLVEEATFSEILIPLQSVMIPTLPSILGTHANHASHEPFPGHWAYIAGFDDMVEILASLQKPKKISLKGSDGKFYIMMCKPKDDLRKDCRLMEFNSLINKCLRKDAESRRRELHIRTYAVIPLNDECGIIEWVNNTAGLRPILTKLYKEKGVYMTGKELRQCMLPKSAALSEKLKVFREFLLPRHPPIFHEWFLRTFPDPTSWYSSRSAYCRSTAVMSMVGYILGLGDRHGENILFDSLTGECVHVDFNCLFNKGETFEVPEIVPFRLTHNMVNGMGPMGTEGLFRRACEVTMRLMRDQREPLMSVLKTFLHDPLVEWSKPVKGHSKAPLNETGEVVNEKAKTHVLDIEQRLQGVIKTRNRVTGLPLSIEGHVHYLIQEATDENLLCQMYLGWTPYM
inactive: erlotinib -0.025 | [1] -0.012 | [2] -0.055 | [3] 0.336 | [4] 0.255 | [5] 0.125 | [6] 0.071 | [7] -0.005 | [8] 0.125 | IRAK-1-4 Inhibitor I -0.025

CDKN1C (UniProt P49918)
Sequence of UniProt P49918 (P49918 whole entry, looked up): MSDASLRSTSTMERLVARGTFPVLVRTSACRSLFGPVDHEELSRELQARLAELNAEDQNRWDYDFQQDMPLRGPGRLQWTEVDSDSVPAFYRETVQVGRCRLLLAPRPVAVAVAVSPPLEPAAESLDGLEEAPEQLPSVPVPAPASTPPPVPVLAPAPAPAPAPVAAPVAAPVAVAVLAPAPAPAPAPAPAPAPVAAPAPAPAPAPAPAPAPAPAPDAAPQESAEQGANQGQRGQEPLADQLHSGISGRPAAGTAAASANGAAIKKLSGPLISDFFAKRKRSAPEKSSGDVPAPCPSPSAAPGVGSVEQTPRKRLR
active: [6] -0.461
inactive: erlotinib -0.021 | [1] 0.34 | [2] -0.015 | [3] -0.159 | [4] 0.065 | [5] -0.032 | [7] 0.053 | [8] 0.009 | IRAK-1-4 Inhibitor I 0.069

ATXN2 (UniProt Q99700)
inactive: erlotinib 0.007 | [1] -0.015 | [2] 0.063 | [3] -0.006 | [4] -0.041 | [5] -0.005 | [6] -0.022 | [7] 0.026 | [8] 0.014 | IRAK-1-4 Inhibitor I 0.016

CHD4 isoform 2 (UniProt Q14839)
inactive: erlotinib -0.02 | [1] 0.009 | [2] 0.007 | [3] 0.004 | [4] -0.016 | [5] -0.004 | [6] -0.013 | [7] -0.013 | [8] 0.031 | IRAK-1-4 Inhibitor I -0.015

CDC45 isoform 3 (UniProt O75419)
inactive: erlotinib 0.035 | [1] -0.008 | [2] -0.065 | [3] 0.029 | [4] -0.005 | [5] -0.022 | [6] -0.017 | [7] -0.014 | [8] -0.004 | IRAK-1-4 Inhibitor I 0.066

ATG4A (UniProt Q8WYN0)
inactive: erlotinib 0.031 | [1] -0.087 | [2] -0.055 | [3] -0.01 | [4] 0.007 | [5] 0.01 | [6] -0.023 | [7] -0.015 | [8] 0.038 | IRAK-1-4 Inhibitor I -0.001

CEP76 (UniProt Q8TAP6)
Sequence of UniProt Q8TAP6 (Q8TAP6 whole entry, looked up): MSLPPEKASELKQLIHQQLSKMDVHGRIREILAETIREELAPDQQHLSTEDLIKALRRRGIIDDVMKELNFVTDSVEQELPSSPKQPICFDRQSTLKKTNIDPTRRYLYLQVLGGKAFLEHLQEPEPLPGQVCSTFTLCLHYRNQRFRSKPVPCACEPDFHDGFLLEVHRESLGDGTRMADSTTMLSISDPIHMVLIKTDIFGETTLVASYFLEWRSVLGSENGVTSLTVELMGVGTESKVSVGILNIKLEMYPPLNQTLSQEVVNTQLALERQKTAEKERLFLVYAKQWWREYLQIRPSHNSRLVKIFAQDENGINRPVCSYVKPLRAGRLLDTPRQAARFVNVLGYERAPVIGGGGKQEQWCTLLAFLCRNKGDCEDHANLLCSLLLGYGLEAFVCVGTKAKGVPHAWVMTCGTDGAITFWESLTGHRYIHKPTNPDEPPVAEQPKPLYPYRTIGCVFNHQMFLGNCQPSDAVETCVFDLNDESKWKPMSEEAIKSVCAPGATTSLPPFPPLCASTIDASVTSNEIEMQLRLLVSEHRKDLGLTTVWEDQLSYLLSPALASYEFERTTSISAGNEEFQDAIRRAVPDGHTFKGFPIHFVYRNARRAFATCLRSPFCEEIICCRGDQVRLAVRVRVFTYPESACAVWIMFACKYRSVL
inactive: erlotinib 0.005 | [1] -0.033 | [2] 0.012 | [3] 0.053 | [4] -0.072 | [5] -0.003 | [6] 0.052 | [7] -0.002 | [8] 0 | IRAK-1-4 Inhibitor I 0.056

CDK5RAP3 isoform 4 (UniProt Q96JB5)
inactive: erlotinib 0.009 | [1] -0.068 | [2] -0.011 | [3] -0.018 | [4] 0.031 | [5] -0.002 | [6] -0.014 | [7] -0.016 | [8] 0.016 | IRAK-1-4 Inhibitor I 0.022

CHCHD1 (UniProt Q96BP2)
inactive: erlotinib -0.002 | [1] -0.7 | [2] 0.029 | [3] -0.053 | [4] 0.005 | [5] 0.021 | [6] -0.002 | [7] 0.04 | [8] 0.043 | IRAK-1-4 Inhibitor I 0.068

BMS1 (UniProt Q14692)
inactive: erlotinib -0.029 | [1] -0.089 | [2] -0.027 | [3] 0.028 | [4] -0.046 | [5] 0.034 | [6] 0.039 | [7] 0.006 | [8] 0.01 | IRAK-1-4 Inhibitor I -0.01

BRAT1 (UniProt Q6PJG6)
Sequence of UniProt Q6PJG6 (Q6PJG6 whole entry, looked up): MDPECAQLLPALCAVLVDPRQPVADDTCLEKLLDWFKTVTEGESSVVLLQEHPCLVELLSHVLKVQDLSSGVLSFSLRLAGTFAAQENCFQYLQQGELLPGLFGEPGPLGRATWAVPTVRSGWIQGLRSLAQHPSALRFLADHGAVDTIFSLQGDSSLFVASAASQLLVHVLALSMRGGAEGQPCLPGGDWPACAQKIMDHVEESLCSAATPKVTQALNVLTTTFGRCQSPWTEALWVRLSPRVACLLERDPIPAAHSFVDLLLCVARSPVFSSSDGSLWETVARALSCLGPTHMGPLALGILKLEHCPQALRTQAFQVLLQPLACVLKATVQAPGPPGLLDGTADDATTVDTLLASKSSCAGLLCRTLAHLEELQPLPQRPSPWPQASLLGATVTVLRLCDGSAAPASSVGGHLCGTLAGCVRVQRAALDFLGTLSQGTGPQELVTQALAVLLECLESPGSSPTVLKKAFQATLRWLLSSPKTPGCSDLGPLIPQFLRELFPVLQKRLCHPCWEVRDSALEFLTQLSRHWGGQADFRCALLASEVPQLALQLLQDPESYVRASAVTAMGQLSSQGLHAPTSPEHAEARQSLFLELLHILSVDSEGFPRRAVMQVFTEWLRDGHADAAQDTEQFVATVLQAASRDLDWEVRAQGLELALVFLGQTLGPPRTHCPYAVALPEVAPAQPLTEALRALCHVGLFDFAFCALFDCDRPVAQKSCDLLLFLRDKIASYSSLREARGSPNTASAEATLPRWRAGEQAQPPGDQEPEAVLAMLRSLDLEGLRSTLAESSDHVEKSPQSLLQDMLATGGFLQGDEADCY
inactive: erlotinib 0.05 | [1] -0.01 | [2] -0.052 | [3] 0.006 | [4] 0.026 | [5] 0.03 | [6] -0.075 | [7] 0.003 | [8] -0.013 | IRAK-1-4 Inhibitor I -0.013

CCNK isoform 4 (UniProt O75909)
inactive: erlotinib -0.018 | [1] -0.022 | [2] -0.012 | [3] -0.016 | [4] -0.062 | [5] -0.039 | [6] -0.001 | [7] 0.01 | [8] 0.002 | IRAK-1-4 Inhibitor I -0.021

C16orf70 (UniProt Q9BSU1)
active: [3] 0.271
inactive: erlotinib 0.023 | [1] 0.194 | [2] -0.06 | [4] 0.033 | [5] -0.128 | [6] -0.193 | [7] 0.016 | [8] 0.055 | IRAK-1-4 Inhibitor I -0.021

CHD5 (UniProt Q8TDI0)
inactive: erlotinib 0.008 | [1] -0.004 | [2] -0.031 | [3] 0.056 | [4] -0.035 | [5] 0.043 | [6] -0.072 | [7] 0.058 | [8] -0.003 | IRAK-1-4 Inhibitor I -0.016

BPHL (UniProt Q86WA6)
inactive: erlotinib -0.054 | [2] 0.033 | [3] 0.089 | [4] -0.135 | [5] -0.071 | [6] 0.118 | [7] -0.063 | [8] 0.082 | IRAK-1-4 Inhibitor I -0.033
active: [1] -0.445

CAMK1 (UniProt Q14012)
inactive: erlotinib -0.014 | [1] -0.145 | [2] 0.008 | [3] 0 | [4] 0.037 | [5] -0.011 | [6] 0.135 | [7] 0 | [8] 0.016 | IRAK-1-4 Inhibitor I 0.107

ATE1 isoform 2 (UniProt O95260)
Sequence of UniProt O95260 (O95260 whole entry, looked up): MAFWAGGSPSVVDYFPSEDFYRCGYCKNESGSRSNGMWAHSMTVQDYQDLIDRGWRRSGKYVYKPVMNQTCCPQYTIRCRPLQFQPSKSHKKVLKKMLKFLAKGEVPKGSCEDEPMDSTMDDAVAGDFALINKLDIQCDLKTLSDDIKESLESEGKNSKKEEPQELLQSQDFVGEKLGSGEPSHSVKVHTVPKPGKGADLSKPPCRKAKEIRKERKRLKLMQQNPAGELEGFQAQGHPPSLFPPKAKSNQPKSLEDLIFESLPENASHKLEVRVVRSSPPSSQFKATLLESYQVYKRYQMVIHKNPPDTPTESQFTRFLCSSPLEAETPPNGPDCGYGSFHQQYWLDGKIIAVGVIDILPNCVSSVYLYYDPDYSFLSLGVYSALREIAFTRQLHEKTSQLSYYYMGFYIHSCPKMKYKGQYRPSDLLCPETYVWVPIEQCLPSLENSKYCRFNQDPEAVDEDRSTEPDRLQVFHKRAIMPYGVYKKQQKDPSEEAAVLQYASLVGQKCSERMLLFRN
inactive: erlotinib -0.022 | [1] -0.01 | [2] 0.002 | [3] -0.063 | [4] 0.027 | [5] 0.007 | [6] 0.021 | [7] 0.054 | [8] 0.013 | IRAK-1-4 Inhibitor I -0.038

CCAR2 (UniProt Q8N163)
inactive: erlotinib -0.004 | [1] -0.006 | [2] -0.003 | [3] -0.01 | [4] 0.01 | [5] 0.005 | [6] 0.001 | [7] 0 | [8] 0.001 | IRAK-1-4 Inhibitor I -0.009

CDK16 isoform 2 (UniProt Q00536)
inactive: erlotinib -0.061 | [1] 0.002 | [2] 0.016 | [3] 0 | [4] -0.005 | [5] -0.017 | [6] 0.151 | [7] 0.004 | [8] -0.007 | IRAK-1-4 Inhibitor I 0.03

C3 (UniProt P01024)
inactive: erlotinib 0.016 | [1] -0.031 | [2] 0 | [3] 0.004 | [4] -0.036 | [5] 0.151 | [6] -0.061 | [7] -0.042 | [8] 0.01 | IRAK-1-4 Inhibitor I -0.014

C5orf51 (UniProt A6NDU8)
inactive: erlotinib 0.024 | [1] 0.004 | [2] -0.008 | [3] -0.026 | [4] 0.04 | [5] 0.007 | [6] -0.038 | [7] -0.027 | [8] 0.055 | IRAK-1-4 Inhibitor I -0.025
